Screening data as filed in PubChem BioAssay.
PAFAH1B3 inh = PAFAH1B3 enzyme inhibitors, primary screen, biochemical, fluorescence polarization, human; recombinant PAFAH1B3, FP-rhodamine probe; Platelet-activating factor acetylhydrolase IB subunit alpha1 (Homo sapiens), Q15102; AID 492972, 2010; inhibition, % at 3.39 µM; 340,000 compounds, 0.28% hits;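 active = inhibition above the screen-wide average of all tested compounds plus 3 SD, cut at about 25% in these data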
PAFAH1B2 inh = PAFAH1B2 enzyme inhibitors, primary screen, biochemical, fluorescence polarization, human | Platelet-activating factor acetylhydrolase IB subunit alpha2 (Homo sapiens), P68402 | recombinant PAFAH1B2, FP-rhodamine activity probe | inhibition, % at 3.39 µM | 340,000 compounds, 1.2% hits;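 active = inhibition above the mean of all tested compounds plus 3 SD, cut at about 24% in these data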
PP5 primary = PP5 phosphatase inhibitors, primary screen, biochemical, fluorescence | 320,000 compounds, 0.18% hits | inhibition, % at 6.7 µM | Serine/threonine-protein phosphatase 5 (Homo sapiens), P53041 | AID 1987, 2009 | purified PP5c, OMFP substrate fluorescence;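 active = inhibition above the campaign's mean inhibition across all tested compounds plus 3 SD, cut at about 9.5% in these data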
pPAFAH inh = pPAFAH enzyme inhibitors, primary screen, biochemical, fluorescence polarization, human; 330,000 compounds, 1.5% hits; Platelet-activating factor acetylhydrolase (Homo sapiens), Q13093; inhibition, % at 3.39 µM; recombinant pPAFAH, FP-rhodamine probe fluorescence polarization;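 active = inhibition above the mean inhibition across the screen plus 3 SD, cut at about 25% in these data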;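 also: inhibitors block binding of the rhodamine activity-based probe so polarization drops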
Target sequence (Q13093 whole entry, looked up): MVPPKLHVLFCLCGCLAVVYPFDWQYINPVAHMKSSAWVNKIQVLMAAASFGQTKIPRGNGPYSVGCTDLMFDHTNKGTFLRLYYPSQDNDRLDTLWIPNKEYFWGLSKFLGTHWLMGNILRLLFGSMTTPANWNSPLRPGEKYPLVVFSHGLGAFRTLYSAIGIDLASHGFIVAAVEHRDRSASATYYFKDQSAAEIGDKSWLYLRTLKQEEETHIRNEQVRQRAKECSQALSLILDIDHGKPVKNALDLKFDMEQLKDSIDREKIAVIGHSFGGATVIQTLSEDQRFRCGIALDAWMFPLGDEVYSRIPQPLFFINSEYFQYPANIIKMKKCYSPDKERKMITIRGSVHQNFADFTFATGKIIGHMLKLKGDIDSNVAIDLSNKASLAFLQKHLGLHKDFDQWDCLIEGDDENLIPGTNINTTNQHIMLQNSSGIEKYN
PAFAH2 FP inh = PAFAH2 enzyme inhibitors, primary screen, biochemical, fluorescence polarization, human; inhibition, % at 3.39 µM; recombinant PAFAH2, FP-rhodamine activity probe; 340,000 compounds, 0.99% hits; Platelet-activating factor acetylhydrolase 2, cytoplasmic (Homo sapiens), Q99487; AID 492956, 2010;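 active = inhibition above the mean over all tested compounds plus 3 SD, cut at about 30% in these data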;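 also: inhibitors block probe labeling of enzyme so polarization drops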
PP1 counter = PP1-alpha phosphatase inhibitors, primary screen, counter-screen for PP5 inhibitor project, biochemical, fluorescence, OMFP substrate, single point; Serine/threonine-protein phosphatase PP1-alpha catalytic subunit (Homo sapiens), P62136; purified PP1alpha; inhibition, % at 6.7 µM; 320,000 compounds, 0.9% hits; AID 2235, 2010;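 active = inhibition above the mean inhibition of all tested compounds plus 3 SD, computed separately for each screening campaign, cut at about 15% in these data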
PP5 inh confirm = PP5 phosphatase inhibitors, confirmation, biochemical, fluorescence, human. shares compounds with PP5 primary. Purified PP5, fluorogenic phosphatase substrate. inhibition, % at 6.7 µM. 460 compounds, 22% hits; in the data active = inhibition above about 9.5%
PP1 inh counter = PP1 phosphatase inhibitors, counter-screen for PP5 inhibitor project, biochemical, fluorescence, triplicate. shares compounds with PP5 primary. PP1 enzyme, fluorescent phosphatase substrate. inhibition, % at 6.7 µM. 460 compounds, 4% hits. AID 2355, 2010; in the data active = inhibition above about 16%
Of the large screens only hits and unclear results are named; the others gave an inactive call (follow-up assays come after a bar, where shown). A selection: hits, their analogues and other compounds. The true share with any hit is near 3.4%.

O=C(O)[C@@H](O)[C@H](O)C(=O)O	PP5 primary 11 | PP5 inh confirm inactive | PP1 inh counter inactive
CCNCc1cc(Br)c(OCC(=O)Nc2ccccc2)c(OC)c1	PP5 primary 9.9 | PP5 inh confirm inactive | PP1 inh counter inactive
CCn1c(CSc2nc3ccccc3[nH]2)nc2cc(C(=O)O)ccc21	none
CNc1cnn(-c2ccccc2)c(=O)c1Cl	none
O=C(CCC(=O)N1CCOCC1)Nc1nnc(C2CCCCC2)s1	PP5 primary 12 | PP5 inh confirm inactive | PP1 inh counter inactive
CN(C)C(=O)Cn1c(SCC(=O)NC2CCCCC2)nc2ccccc21	PP5 primary 10.0 | PP5 inh confirm inactive | PP1 inh counter inactive
COC(=O)CCC(=O)OC1(C)C(=O)C=C2C=C(C3CC3)N(C3CC3)C=C2C1=O (stereo not drawn)	PP5 primary 15 | PP5 inh confirm 43 | PP1 inh counter 18
Cc1cc(C(=O)N(C2CCCCC2)C2CCCCC2)no1	PP5 primary 9.7 | PP5 inh confirm inactive | PP1 inh counter inactive
CN(C)C(=O)CCc1ccc2c3c([nH]c2c1)[C@]1(C)[C@@H](C(=O)N2CCOCC2)C[C@H](CC(=O)NC(C)(C)C)C(=O)N1CC3	none (no result: PP5 primary, PP1 counter)
Cc1ccc(N(Cc2ccccc2)C(=O)c2cccc(S(=O)(=O)N3CCOCC3)c2)cc1	none
O=C(COCC(=O)N/N=C/c1ccccc1F)N/N=C/c1ccccc1F	none
O=C(CCc1ccc(S(=O)(=O)N2CCOCC2)cc1)OCc1nc2ccccc2s1	none
COc1ccc(C(C#N)=C2C=CC(=NO)C=C2)cc1	none
Cc1ccc(-c2ccc(/C=N\n3cnnc3)o2)c(Br)c1	PP5 primary 11 | PP5 inh confirm inactive | PP1 inh counter inactive
CSCCC(NS(=O)(=O)c1ccc(Cl)cc1)C(=O)OCC(=O)N(C(C)C)C(C)C (stereo not drawn)	none
O=C(NC(=O)c1ccccc1)OCC(F)(F)F	none
O=C(CC1C(=O)NCCN1C(=O)Nc1ccc(F)cc1)Nc1ccc(F)cc1 (stereo not drawn)	PP5 primary 9.7 | PP5 inh confirm inactive | PP1 inh counter inactive
Cc1ccc(S(=O)(=O)N(CC(=O)N2CCN(c3ccc(F)cc3)CC2)C2CCCCC2)cc1	PP5 primary 10 | PP5 inh confirm inactive | PP1 inh counter inactive
COCCN1C=C2C(=O)C(C)(OC(=O)CCC(=O)OC)C(=O)C=C2C=C1C1CC1 (stereo not drawn)	PP5 primary 17 | PP5 inh confirm 43 | PP1 inh counter 17
C=CCN1C=C2C(=O)C(C)(OC(=O)CCC(=O)OC)C(=O)C(Br)=C2C=C1c1ccc(OC)cc1 (stereo not drawn)	PP5 primary 12 | PP5 inh confirm 38 | PP1 inh counter 18
CC(C)c1cc(C(=O)N/N=C/c2c[nH]c3ccccc23)n[nH]1	PP5 primary 9.8 | PP5 inh confirm inactive | PP1 inh counter inactive
COc1ccc(CCC(=O)Nc2nnc(C(C)(C)C)s2)cc1	PP5 primary 13 | PP5 inh confirm inactive | PP1 inh counter inactive
CCOc1ccc(NC(C)c2cc(Cl)ccc2O)cc1 (stereo not drawn)	none
COc1cc(OC)cc(C(=O)Nc2nc(CC(=O)NC(C)c3ccccc3)cs2)c1 (stereo not drawn)	none
CCCc1ccc(Oc2cn[nH]c2-c2ccc(O)cc2O)cc1	PP5 primary 10.0 | PP5 inh confirm inactive | PP1 inh counter inactive
CCN(CC)C(=O)CSc1nnc([C@H](Cc2c[nH]c3ccccc23)NC(=O)OC(C)(C)C)o1	none
O=C(Cc1ccc(S(=O)(=O)N2CCOCC2)s1)Nc1cc(C(F)(F)F)cc(C(F)(F)F)c1	PP5 primary 9.7 | PP5 inh confirm 13 | PP1 inh counter inactive
